CYP2C19 inh: blockers of cytochrome P450 2C19 activity – biochemical, luminescence, ADME assay, primary screen; P33261; CYP2C19 Supersomes, luciferin-H EGE luminescence, 30 min; inhibition, % at 5 µM; 21% of 96,000 active; AID 778, 2007;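 active means CYP2C19 inhibition above a set limit at 5 µM in the primary screen, cut at about 50% in these data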;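 further: plate controls were negative control wells for no effect and 2.5 mM tranylcypromine positive control for full effect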
CYP2C9 activ: human CYP2C9 activators, primary screen, biochemical, luminescence; Cytochrome P450 2C9 (Homo sapiens), P11712; recombinant CYP2C9, luciferin-H conversion; hits give high values; factor 1 = untreated enzyme, 0 = blocked; activation factor at 5 µM; 1.4% of 96,000 active;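 active means activation factor of 2 or more for CYP2C9 at a 5 µM dose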;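 further: 0 = sulfaphenazole-blocked wells and 1 = vehicle-only wells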
CYP2C19 activ: human CYP2C19 activators, primary screen, biochemical, luminescence; Cytochrome P450 2C19 (Homo sapiens), P33261; recombinant CYP2C19, luciferin-H EGE luminescence; hits give high values; 0 = fully inhibited enzyme, 1 = untreated enzyme; activation factor at 5 µM; 96,000 tested, under 10 active; AID 1025, 2008;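 active means activation factor of at least 2 at 5 µM in the primary screen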;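 further: 0 = wells with 2.5 mM tranylcypromine and 1 = vehicle-only wells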
CYP2C9 inh: blockers of cytochrome P450 2C9 activity – biochemical, luminescence, ADME assay, primary screen; P11712; CYP2C9 Supersomes, luciferin-H conversion; inhibition, % at 5 µM; 20% of 96,000 active;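 active means blocking of liver enzyme CYP2C9 beyond about 50% at 5 µM, limit read from the data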
Cav3 T inh: Cav3.2 calcium influx blockers – cell-based, Fluo-4 calcium fluorescence, FDSS, MLSMR library, primary screen | Cav3.2-expressing cells; hits give low values | B-score at 10 µM | 4% of 100,000 active;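 active means single-dose well whose peak fluorescence ratio is a statistical outlier from its plate by either plate-standardised score or position-corrected B-score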
* marks the source's active call; other numbers are inactive results; · = no result shown. In the library only some 27% were active in any assay of this set; here they are far more common.

SMILES | CYP2C19 inh | CYP2C9 activ | CYP2C19 activ | CYP2C9 inh | Cav3 T inh
Cc1cc(C)c(C#N)c(SCC(=O)Nc2ccccc2C(N)=O)n1 | 31 | 1 | 0.7 | 2 | 1
Cc1cc(C)nc(NS(=O)(=O)c2ccc(NC(=O)c3cccs3)cc2)n1 | 16 | 0.6 | 0.8 | 44 | ·
COc1cccc(CNn2cnnc2)c1OCc1ccccc1F | 76* | 0.7 | 0.2 | 30 | 0.057
COC(=O)C(NC(=O)c1ccccc1Cl)(Nc1ncc(S(=O)(=O)c2ccc([N+](=O)[O-])cc2)s1)C(F)(F)F (stereo not drawn) | 3 | 0.1 | 1 | 87* | -8.6*
Cc1cccc(CN2CCN(CC(=O)O)C2=O)c1 | · | · | · | · | -0.88
O=C(COC(=O)C12CC3CC(CC(C3)C1)C2)NC12CC3CC(CC(C3)C1)C2 | 23 | 0.8 | 0.8 | 18 | -2.8
Cc1nc2nc[nH]n2c(=O)c1CCC(C)C | 10 | 0.8 | 0.9 | 25 | 0.18
Cc1ccc(S(=O)(=O)N2CCN(C(=O)C3=COCCO3)CC2)cc1C | 97* | 1 | 0 | 3 | 1.2
O=C(Nc1cccc(-c2csc(-c3ccccc3)n2)c1)c1cccs1 | 51* | 0.1 | 0.5 | 91* | -0.8
O=c1c2ccccc2c(/C=N/n2cnnc2)c(O)n1-c1ccccc1 | 6 | 0.4 | 0.9 | 61* | 0.56
CCCCN(C)C(=O)C(Cc1ccccc1)NS(=O)(=O)c1ccc2c(c1)c(=O)n(C)c(=O)n2C (stereo not drawn) | 6 | 0.7 | 0.9 | 28 | -0.065
COCCCn1c2nc3ccccc3nc2c2c(=O)n(Cc3ccccc3Cl)cnc21 | 23 | 1 | 0.8 | 1 | 0.096
Oc1ccc(C[C@@H]2CNC(=S)N2CCCCC2CCCCC2)cc1 | · | · | · | · | 0.048
COC(=O)c1ccc(NC(=O)C2CCCN2S(=O)(=O)c2ccc(F)cc2)cc1 (stereo not drawn) | · | · | · | · | 0.066
Cc1ccc(-n2ncc3c2ncn2c(C)nnc32)cc1C | -2 | 0.8 | 1 | 16 | -0.26
Cc1ccc(OCC(=O)N2N=C(C(F)(F)F)CC2(O)C(C)(C)C)cc1C (stereo not drawn) | 42 | 0.5 | 0.6 | 45 | -7.3*
COc1cc2c(cc1OC)CN(C(=O)CSc1nnc3scc(-c4ccccc4)n13)CC2 | · | · | · | · | 1.4
C[C@@H](C(=O)Nc1ccc2ccccc2c1)[C@@H]1C[C@@]1(C)[C@@H](NC(=O)c1ccccc1)c1ccccc1 | · | · | · | · | -3.9*
Cc1ccc(C)c(OCCn2cc(/C=C(\C#N)C(=O)NCc3cccs3)c3ccccc32)c1 | 13 | 0.2 | 0.9 | 78* | -2.8
CC(=O)OC1(C(F)(F)F)Oc2ccccc2NC1=O (stereo not drawn) | 53* | 0.8 | 0.5 | 16 | -0.033
COc1cc2c(cc1OC)C(c1cc3cc4c(cc3[nH]c1=O)OCO4)N(C(=O)C(C)C)CC2 (stereo not drawn) | · | · | · | · | -0.21
Cc1ccc(-n2nc(C)c3c2OC(N)=C(C#N)C3c2ccc(F)cc2)cc1 (stereo not drawn) | 10 | 0.9 | 0.9 | 6 | -0.12
COc1ccc(C(=O)Cn2nnc(-c3ccccc3NC(=O)C3CCCCC3)n2)cc1 | 19 | 0.1 | 0.8 | 85* | 0.15
c1coc(C2Nc3cccc4cccc(c34)N2)c1 | 59* | 0.5 | 0.4 | 54* | ·
Cc1cc(N(C(=O)c2ccco2)C(C(=O)NC2CCCCC2)c2ccccc2)ccc1-n1cnnn1 (stereo not drawn) | 56* | 0.1 | 0.4 | 92* | 0.62
SMILES | CYP2C19 inh | CYP2C9 activ | CYP2C19 activ | CYP2C9 inh | Cav3 T inh
COc1ccccc1NC(=O)C1=C(C)Nc2nc(-c3cccs3)nn2C1c1cccnc1 (stereo not drawn) | 16 | 0.6 | 0.8 | 43 | -0.29
CCOc1ccc(CCNC(=O)C(O)c2ccccc2)cc1 (stereo not drawn) | 47 | 0.4 | 0.5 | 57* | 0.71
O=C(N/N=C/c1ccc([N+](=O)[O-])s1)c1cccc(Br)c1 | · | · | · | · | -0.24
Cc1cccc(CSc2nc3sc(C)c(C)c3c(=O)n2Cc2ccco2)c1 | 42 | 0.2 | 0.6 | 84* | -4.2*
CCN1CCCC1CNCc1ccc(Cl)cc1Cl (stereo not drawn) | 18 | 0.9 | 0.8 | 5 | ·
CC1CCN(c2nc3c(c(=O)n(C)c(=O)n3C)n2CCSc2nc3ccccc3s2)CC1 | 36 | 0.7 | 0.6 | 29 | -1.3
COc1ccc(C(=O)n2nc(C)cc2C)cc1Br | 70* | 0.9 | 0.3 | 8 | -2.6
Cc1cc2n(n1)SC(Nc1ccc(F)c(Cl)c1)N2 (stereo not drawn) | · | · | · | · | 1.5
COc1ccc(OCCNS(=O)(=O)c2ccccc2)cc1 | 86* | 0.2 | 0.1 | 82* | -0.055
COc1ccccc1NC(=O)CSc1nnc(C2CCCCC2)n1C | 65* | 0.9 | 0.3 | 8 | 0.043
CC(=O)Nc1ccc(S(=O)(=O)N2CCN(c3ccc(C)c(Cl)c3)CC2)cc1 | 37 | 0.5 | 0.6 | 53* | -1.5
COC(=O)c1sc(NC(=O)c2cc3c(s2)CCCC3)nc1C | 11 | 1 | 0.9 | 0 | -0.24
Cc1cc(C)n(CCc2nc(-c3ccco3)cs2)n1 | 32 | 1 | 0.7 | -1 | -0.24
O=C(CSc1nc(Nc2ccccc2)nc(N2CCOCC2)n1)Nc1ccc([N+](=O)[O-])cc1 | 53* | 0.2 | 0.5 | 77* | -3.6
Cc1ccc2c(c1)N(CCC(=O)NCC1COc3ccccc3O1)C(=O)CO2 (stereo not drawn) | 76* | 0.6 | 0.2 | 35 | -2.8
COc1cc2c(cc1OC)CN(C(=O)CSc1nc(C)cc(C)c1C#N)CC2 | · | · | · | · | -0.13
CCOC(=O)N1CCC(Nc2c(NCCCN(CC)c3cccc(C)c3)c(=O)c2=O)CC1 | 13 | 1 | 0.9 | 2 | 2.5
Cn1c(SCC(=O)N2CCCc3ccccc32)nnc1-c1ccco1 | -6 | 1 | 1.1 | -5 | ·
CCCCCCc1cc2cc(-c3nnc(-c4cc(OC)c(OC)c(OC)c4)o3)c(=O)oc2cc1O | · | · | · | · | -3.2
O=C(CCc1nc(-c2ccccc2F)no1)NCc1ccco1 | -5 | 1.1 | 1 | -14 | 0.26
OC(C#CCN1CCOCC1)(c1ccccc1)C1CC1 (stereo not drawn) | 57* | 1.1 | 0.4 | -5 | 0.71
O=C1c2oc3ccc(F)cc3c(=O)c2C(c2ccccc2)N1CC1CCCO1 (stereo not drawn) | 19 | 0.4 | 0.8 | 62* | -1.7
CCOC(=O)CCNC(=O)CNC(=O)OCc1ccccc1 | 7 | 0.9 | 0.9 | 8 | -0.042
Cc1cc(-c2c(C)n([O-])c(C)c(C)[n+]2=O)ccc1F | 24 | 1.1 | 0.8 | -8 | -0.88
CSc1cccc(NC(=O)CSc2ccc(Cl)cc2)c1 | 61* | 1 | 0.4 | 5 | -0.4

Source: PubChem
